# About 83,000 compounds went through this panel and 20% of them were active in at least one assay; those are over-represented in the sample as a whole.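 Single-concentration screen, 48 h exposure, 96-well plates. Endpoint: percent growth. Below 10 = active.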 Values without a mark were called inactive. The source made the active and inactive calls.
# Test system: NCI-H522 lung
# Test: NCI-60 one-dose screen, 48 h (100 = growth as untreated, 0 = no growth, -100 = all killed)
# Conditions: 10 µM unless noted
row,Structure (SMILES),growth
1,O=C(Cc1ccc(F)c(Cl)c1)Nc1cc(C2(C(F)(F)F)CC2)nn1CC1CCCCC1,-28.1% (active)
2,O=C(S)CNC(=O)c1ccccc1,86.4%
3,COc1cc(CCC[P+](c2ccccc2)(c2ccccc2)c2ccccc2)c(OC)c(OC)c1OC,71.9%
4,COc1cc2cc(Oc3ccc(NC(=O)Nc4ccc(Cl)c(C(F)(F)F)c4)cc3)c(C)nc2cc1OCCN1CCOCC1,20.7%
5,Cc1cc2nc3cc(C)c(N)cc3[n+](-c3ccccc3)c2cc1N,38.4%
6,CN1CCN(c2ccc(-c3cc4c(Nc5ccc(F)c(Cl)c5)ncnn4c3)cc2)CC1,72.5%
7,COc1ccc(S(=O)(=O)n2cc(C3OC(c4cc(OC)c(OC)c(OC)c4)=NN3C(C)=O)c3ccccc32)cc1OC (stereo not drawn),84%
8,COc1nc2ccc(C)cc2cc1-c1nc2c(cnn2-c2ccccc2)c(=O)[nH]1,56.5%
9,Cc1cccc2c3c(sc12)C(c1ccc(Cl)cc1)C(C#N)=C(N)O3 (stereo not drawn),13.7%
10,CN(C)c1ccc2nc3ccc(=[N+](C)C)c([N+](=O)[O-])c-3sc2c1,16.3%
11,Cc1ccc(C(=O)N/N=C/c2cccc(Oc3ccccc3)c2)cn1,31.5%
12,Cc1c(C(=O)N[C@@H](Cc2ccccc2)C(=O)C(=O)NCc2ccc(F)cc2)[nH]c2ccccc2c1=O,91.4%
13,Cc1c(C(=O)NCCCc2ccccc2)sc2ncc(-c3ccc(Br)cc3)n12,98.5%
14,COc1ccc(-c2conc2-c2ccccc2)cc1,-6.84% (active)
15,Cc1ccccc1C(=O)NN,92%
16,CCS(=O)(=O)c1ncnc2nc[nH]c12,65.4%
17,CCCCC[C@H](O)C/C=C1/C(=O)C=C[C@@H]1C/C=C\CCCC(=O)O,46.3%
18,C=C1CC[C@H](C(C)C)[C@@H]2[C@H]1[C@H]1CC(=C)[C@@H](O)CC[C@@](C)(O)[C@@H]2O1,89.5%
19,COc1ccc(-c2[nH]c3ccc(OC)cc3c2/C=C(\C#N)S(=O)(=O)c2ccccc2)cc1,34.5%

row,Structure (SMILES),growth
1,COc1ccc(C(=O)n2nc(-c3ccccc3)nc2N)cc1OC,85.4%
2,O=c1ccn(Cc2cn(-c3c4ccccc4nc4ccccc34)nn2)c(=O)[nH]1,-57.4% (active)
3,CC/C=C\C[C@@H](O)C/C=C1/C(=O)C=C[C@H]1C/C=C\CCCC(=O)OC,-67.7% (active)
4,CCCCn1c(=O)c(-c2cc(-c3ccc(Cl)cc3)nc(-c3ccc(Cl)cc3)c2)cc2cc(Cl)ccc21,99.3%
5,Cc1nc2cnc(N)c(C#Cc3cncc(C(=O)Nc4ccc(CN5CCN(C)CC5)c(C(F)(F)F)c4)c3)c2nc1C,4.74% (active)
6,O=C1/C(=C/c2ccc(F)cc2)Sc2c(Br)cccc21,70.9%
7,Cc1ccc(-c2nc(N3CCN(C(=O)c4ccc(OC(F)(F)F)cc4)CC3)c3ccccc3n2)cc1,82%
8,CCOC(=O)c1c2c(n(-c3ccc(C#N)cc3)c1-c1ccccc1)C=CCC2,72.1%
9,CCOc1c(B(O)O)cccc1-c1nc2ccc3[nH]ncc3c2c2c1CCCC2,55.2%
10,CCOC(=O)C1=C(N)Oc2c(sc3c(CC)cccc23)C1c1ccc(F)cc1 (stereo not drawn),26.4%
11,CCCCCCn1c(-c2ccc(C(=O)O/N=C(\N)c3ccc4ccccc4c3)cc2)nc(-c2ccccc2)c1-c1ccccc1,47.9%
12,C=C(C)C1CCC2(C)OC2C1 (stereo not drawn),105%
13,Clc1ccc(C(/C=C/c2sc(Cl)nc2Cl)=N/Nc2cc(Cl)cc(Cl)c2)cc1,90.8%
14,c1ccc2c(-c3nc(-c4c[nH]c5ccncc45)cs3)c[nH]c2c1,56.3%
15,c1ccc(CO[C@H]2CO[C@H]3[C@@H]2OC[C@@H]3Oc2ccc(Nc3ncnc4ccsc34)cc2)cc1,70.4%
16,COc1cc2cc(Oc3ccc(NC(=O)Nc4ccc(Cl)c(Cl)c4)cc3)c(C)nc2cc1OCCN1CCOCC1,67.5%
17,Cc1nc2ccccc2c(/C=C/c2ccccc2)c1C(=O)/C=C/c1ccc(C(F)(F)F)cc1,-1.91% (active)
18,CCOC(=O)c1nc(Nc2ccc(C(C)=O)cc2)sc1C,87.2%
19,CCOC(=O)Nc1ccc(-c2nc(-c3cccc(OCCN4CCOCC4)c3)c(-c3ccnc(Br)c3)[nH]2)cc1,52%
